Screening results: PubChem, National Center for Advancing Translational Sciences (NCATS)
TDP1 cell CPT – growth inhibition of DT40 Tdp1-/-;hTDP1 cells with camptothecin (screen for TDP1 inhibitors) | chicken DT40 Tdp1-/-;hTDP1 cells + 20 nM CPT, ATP luminescence, 48 h | Potency, µM (highest dose often 46.2 µM), hits mostly inhibitors | 420,000 tested, 12% active | AID 686979; further: nearly all actives have a fitted effect of over 55% in size
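Cell growth measured by CellTiter-Glo luminescence after a minimum 48 h, 37 C compound exposure with 20 nM CPT in Tdp1-knockout DT40 cells stably expressing hTDP1, seeded 400/well; qHTS titration format.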
HT1080 IDH1KD tx – kills HT-1080 cells with IDH1 knockdown | HT-1080 IDH1 knockdown viability, ATP luminescence, 48 h | Potency, µM (series often up to 46.1 µM), usual class: cytotoxic | 360,000 tested, 2% active | AID 686971
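CellTiter-Glo luminescence after 48 h compound exposure at 37 degrees C of IDH1-knockdown HT-1080 cells in 5% FBS RPMI. %Activity scaled between DMSO wells and cell-free media wells, with curves fitted and assigned curve classes.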
IL-1B inflam inh – blocks inflammasome-driven IL-1 beta release; THP-1 LPS/ATP IL-1B secretion, AlphaLISA, 16 h; active compounds read low; 360,000 tested, 4.7% active; activity change, % at 57.5 µM; in the data active means activity change below about -50%; inconclusive means mostly about -30% to -49%
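THP-1 cells pretreated 1 hr with compounds (up to 57.5 uM final), then stimulated with LPS (250 ng/mL final) plus ATP (1.25 mM final); secreted IL-1B measured by AlphaLISA after 16 hr, decreased signal indicating inhibition.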
DT40 TDP1 no CPT – qHTS for Inhibitors of human tyrosyl-DNA phosphodiesterase 1 (TDP1): qHTS in cells in absence of CPT; AID 686978, 2013; 420,000 tested, 15% active; Potency, µM (doses to about 46.2 µM), actives largely listed as inhibitors; DT40 Tdp1-/- hTDP1 cells, no CPT, ATP luminescence, 48 h; further: nearly all actives have a fitted effect of over 55% in size
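Chicken DT40 Tdp1-/- cells stably complemented with human TDP1 were seeded at 400 cells/well with DMSO in place of 20 nM camptothecin. After compound pinning, cells grew at least 48 hr at 37 °C; viability read by CellTiter-Glo luminescence.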
HT1080NT lethal – kills 2HG-producing HT-1080-NT fibrosarcoma cells | HT-1080-NT fibrosarcoma viability, CellTiter-Glo ATP luminescence, 48 h | Potency, µM (doses to about 46.1 µM), most hits filed as cytotoxic | 360,000 tested, 1.6% active | AID 686970;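 further: NT is the 2HG producing partner of a matched IDH1 knockdown line; nearly all actives have a fitted effect of over 55% in size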
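HT-1080-NT fibrosarcoma cells (2HG-overproducing), 750 cells/well in RPMI with 5% FBS, dosed after 2 h and incubated 48 h at 37C. CellTiter-Glo luminescence normalized to DMSO and no-cell wells; concentration-response curves fitted and classed.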
Numbers stand for hits; n = inactive; u = inconclusive; x = no result shown; [ ] = dose if it differs, or a comment. Compounds with a hit are over-represented: about 19% of the library has one in this group of screens. Unless noted, the call rests on the fitted dose curve; in most records, active means well fitted curve in the direction sought with a large enough effect; inconclusive means small, poorly fitted or top-dose-only effect, or another doubt; inactive means no such curve, though single readings can be large; an effect the other way counts as inactive or inconclusive.

SMILES | TDP1 cell CPT | HT1080 IDH1KD tx | IL-1B inflam inh | DT40 TDP1 no CPT | HT1080NT lethal
COc1cccc(CC(=O)Nc2nc(-c3cccnc3)cs2)c1 | n | n | n | u | n
COc1ccc(-n2c(=O)c(-c3ccc(F)c(F)c3)nc3cncnc32)cc1 | n | x | x | n | x
Fc1cc(F)cc(-c2c(-c3ccccc3)ncc3ccc(F)cc23)c1 | 13µM | n | n | 7.3µM | n
CC(=O)c1ccc(NC(=O)c2cc3sccc3n2Cc2ccc(F)cc2)cc1 | n | x | x | n | x
Cc1nc(N2CCNCC2)c2c3c(sc2n1)CCCC3 | u | n | n | u | n
CC(C)(C)c1ccc(C(=O)N/C(=C\c2cccs2)C(=O)N2CCOCC2)cc1 | n | n | n | 20.6µM | n
COc1ccc(-c2nn(-c3ccccc3)cc2/C=C(\C#N)C(N)=O)cc1[N+](=O)[O-] | n | n | n | n | n
S=C(NCCCN1CCOCC1)N1CCN(c2nc(-c3ccc(Cl)cc3)cs2)CC1 | 7.3µM | u | -70 | 4.1µM | u
O=C(CCNc1cc(Cl)cc(Cl)c1)c1ccco1 | 13µM | n | n | 13µM | n
CCOCCCNC(=O)c1cc(-c2ccc(Br)s2)nc2ccccc12 | n | n | n | u | n
NS(=O)(=O)c1ccc(NC(=O)COC(=O)CN2C(=O)C3CC=CCC3C2=O)cc1 (configuration not stated) | n | n | n | n | n
COc1ccccc1N1CCN(C(=O)COc2cc(C)ccc2C)CC1 | u | n | n | 16µM | n
CCOc1cc(S(=O)(=O)NCc2cccnc2)c(C)cc1C | u | n | n | n | n
CCc1nc(N2CCN(C(=O)c3ccccc3)CC2)c2c3c(sc2n1)CCCC3 | u | u | -77.6 | 23.1µM | u
CC1Cc2ccccc2N1C(=O)CNCCCN(C)C (configuration not stated) | n | n | n | n | n
Cc1cccc(-c2noc(CCC(=O)NCc3ccccc3)n2)c1 | n | n | n | n | n
COC(=O)C1=C(C)NC(=O)/C1=C\c1cc(C)n(-c2ccccc2F)c1C | n | n | -114 | u | n
COc1ccc(CCNc2nc3cc(OC)c(OC)cc3c3nc(-c4cccnc4)nn23)cc1OC | n | x | x | n | x
COC(=O)c1cc(CNC(=O)c2ccccc2)cc(NC(=O)c2ccccc2OC)c1 | n[9.04 µM] | x | x | u | x
CC(C)Oc1ccc(C(=O)Nc2cc(S(=O)(=O)N3CCOCC3)ccc2N2CCOCC2)cc1 | u | u | n | 21µM | n
COc1cccc(C(O)C2OC(=O)c3ccccc32)c1OC (configuration not stated) | n | n | n | 9.2µM | n
COc1ccccc1CCNC(=O)C(=O)Nc1cc2c3c(c1)CC(=O)N3CCC2 | u | n | n | u | n
COc1cccc(CNC(=O)c2ccc(OCC(=O)N3CCOCC3)c(OC)c2)c1 | n | n | n | n | n
CCN(CC)c1ccc(NC(=O)c2ccc3c(c2)OCO3)cc1 | u | 21µM | u | u | u
O=C(NCc1cccc(C(F)(F)F)c1)c1csc(COCCO)n1 | n | n | n | n | n
SMILES | TDP1 cell CPT | HT1080 IDH1KD tx | IL-1B inflam inh | DT40 TDP1 no CPT | HT1080NT lethal
Cc1ccc(-c2nnc(N3CCOCC3)c3ccccc23)cc1S(=O)(=O)NCC1CCCO1 (configuration not stated) | u | n | u | 26µM | n
N#C/C(=C\c1ccccc1C(F)(F)F)C(=O)Nc1ccccc1 | n | n | -69.7 | n | n
O=[N+]([O-])c1ccc(O)c(Nc2ncnc3ccc(Br)cc23)c1 | n | u | n | 12µM | u
COc1ccc2[nH]c3c(c2c1)CCN1C(=O)C(CC(=O)NCc2ccc(OC)c(OC)c2)C[C@H](C(=O)N2CCCCC2)[C@@]31CCc1ccccc1 (some centres not stated) | u | n | n | u | n
COc1ccc(C(CCN2CCOCC2)c2c(OC)cc(OC)c3c(C)cc(=O)oc23)cc1 (configuration not stated) | 23µM | n | n | 18µM | n
CCOC(=O)CNC(=O)c1ccc2[nH]c3ccccc3c2c1 | u | n | -63 | u | n
CC(=O)Nc1cc(-c2ccc(C(=O)N3CCOCC3)cc2)cn2c(-c3cccc(C(F)(F)F)c3)cnc12 | u | n | n | 15µM | n
Cc1ccc(Cc2c(-c3cccc(Cl)c3)nc3ccc(Br)cn23)cc1 | n | n | n | u | n
CC[C@]1(C(=O)OC)[C@H]2C(=O)N(C)C(=O)[C@H]2[C@H]2CN(C)C(=NC)N21 | n | n | n | n | n
Cc1c(-c2cccc(Cl)c2)nc2ccccc2c1C(=O)OC/C(O)=C(\C#N)c1nc2ccccc2[nH]1 | 15µM | n | n | 21µM | n
COc1ccccc1CNc1nc(-c2ccoc2)nc2ccccc12 | 15µM | x | x | 26µM | x
COC(=O)N1CCC2(CCCN(C(=O)Nc3cccc(C#N)c3)C2)CC1 | n | x | x | n | x
COc1ccc(/C=C(\NC(=O)c2cccs2)C(=O)NN)cc1OC | n | n | n | n | n
CCOC(=O)c1cc(-c2ccccc2)sc1NC(=O)C(C)OC(=O)c1cccnc1Cl (configuration not stated) | 23µM | n | n | 23µM | n
CN1CCN(C(=O)/C=C/c2cn(-c3ccccc3)nc2-c2ccc3c(c2)OCCO3)CC1 | n | 23µM | -62 | n | 23µM
Cc1ccc(CN2CCC(CNC(=O)c3cnn(-c4ccccc4)c3C3CCN(C(=O)OC(C)(C)C)CC3)CC2)cc1 | 15µM | x | x | 15µM | x
Cc1cccc(N/C(=N\S(=O)(=O)c2ccccc2)C(F)(F)F)c1 | n | n | n | n | n
Cc1ccc(C)c(NC(=O)/C(C#N)=C/c2cn(CC(=O)NCc3ccco3)c3ccccc23)c1 | 16.4µM | u | n | u | n
Cc1cc(NC(=O)CSc2nc3c([nH]c4ccccc43)c(=O)n2-c2ccc(Cl)cc2)no1 | n | x | x | n | x
CCn1c(C)cc(C(=O)COC(=O)c2cccnc2SC)c1C | 16.4µM | n | n | u | n
Cc1ccc(Nc2c(-c3ccncc3)nc3ccc(C)cn23)cc1 | 16µM | x | x | u | x
Cc1ccc(-c2csc(NCCc3nc4cc(Cl)c(Cl)cc4n3CCCO)n2)cc1 | u | n | -56 | u | n
O=C(Nc1nc(-c2ccco2)c(-c2ccco2)s1)C1CC(=O)N(c2ccc3c(c2)OCCO3)C1 (configuration not stated) | 16.4µM | u | n | u | n
O=C(Nc1ccc2c(c1)OCCO2)c1c(F)c(F)c(F)c(F)c1F | 18µM | n | n | u | n
S=C(NCCCN1CCOCC1)N1CCN(c2nc(-c3ccccc3)cs2)CC1 | u | 23µM | -87 | 23µM | 18µM
O=C(NCC(c1ccco1)N1CCc2ccccc21)c1ccccc1Br (configuration not stated) | 21µM | n | n | u | n
